Test results from PubChem BioAssay (NCI).
About 83,000 compounds went through this panel and 20% of them were active in at least one assay; those are over-represented in the sample as a whole.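 Note: values are percent growth. 100 is the growth of untreated cells, values between 100 and 0 indicate rising inhibition; between -100 and 0 indicates cell death.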 Activity calls are given as the source filed them. Rule for the calls: active = growth percent below 10; inactive = the rest.

The compounds below were run on SW-620 colon (assay: NCI-60 one-dose screen, 48 h (100 = growth as untreated, 0 = no growth, -100 = all killed)). Details: 10 µM.
With c1ccc([C@H]2CN3CCSC3=N2)cc1 the growth was 98.6% (inactive). With NC(=O)SCC(=O)Nc1ccc(S(N)(=O)=O)cc1 the growth was 99.2% (inactive). For Cc1nc2ccc(CN(C)c3ccc(C(=O)N[C@@H](CCC(=O)O)C(=O)O)s3)cc2c(=O)[nH]1, the growth was 71.4% (inactive). With COc1ccc(OC)c(/C=C/c2nc(SCc3ccccc3)n(-c3ccc(Cl)cc3)n2)c1 the growth was 28.2% (inactive). COc1cc(Cc2cc(-c3ccc(Cl)cc3)n[nH]c2=O)ccc1O was tested, and the growth was 109% (inactive). CN(C)C(=S)N/N=C\C=N/NC(=S)N(C)C was tested, and the growth was 64.1% (inactive). For COc1ccc(N=C2C(=Nc3ccc(OC)cc3)N(c3ccc(N(C)C)cc3)C(=S)N2c2ccc(OC)cc2)cc1, the growth was 94.7% (inactive). With COC(=O)[C@@H]1[C@H](O)[C@H](C)[C@H](O)[C@@](C)(O)/C=C\C=C(C)C(=O)Nc2c(C)c(OC(C)=O)c3c(c2O)C(=O)C(C)=C2OCOC(=C23)C(C)=C[C@@](C)(O)[C@H](O)[C@@H](C)[C@H]1OC(C)=O the growth was 124% (inactive). In the case of COc1cccc(C2C3=C(COC3=O)N(CCO)c3cc(OC)ccc32)c1 (centres undefined), the growth is reported as 21% (inactive). In the case of CCc1ccc2c(c1)N(CCO)C1=C(C(=O)OC1)C2c1ccccc1 (centres undefined), the growth is reported as 97.2% (inactive). CO/N=C(/C(=O)NC1C(=O)N2C(C(=O)O)=C(COC(N)=O)CSC12)c1ccco1 (centres undefined) was tested, and the growth was 110% (inactive). For COc1ccc(N2C(=O)C3c4[nH]c5ccc(OCc6ccccc6)cc5c4C4CCC(C(C)C)CC4C3C2=O)cc1 (centres undefined), the growth was 87.9% (inactive). In the case of CCN(CC)CCNC(=O)c1ccc(NC(C)=O)cc1, the growth is reported as 107% (inactive). In the case of CCOC(=O)C1CCc2c(ccc3ccccc23)N1CCC#N (centres undefined), the growth is reported as 91.9% (inactive). For CN(C)CCN1C(=O)c2cccc3cc(N)cc(c23)C1=O, the growth was 21% (inactive). With COc1ccc2c(c1)nc(N)c1c3cccnc3cn21 the growth was 20.5% (inactive). CN1CC[C@@H](c2c(O)cc(O)c3c(=O)cc(-c4ccccc4Cl)oc23)[C@@H](O)C1 was tested, and the growth was 9.83% (active). In the case of O=C(/C=C/c1cc2ccccc2[nH]c1=O)c1ccc2c(c1)OCO2, the growth is reported as 99.6% (inactive). In the case of CCCC1(CC(=O)O)OCCc2c1[nH]c1ccccc21 (centres undefined), the growth is reported as 115% (inactive). With C=C(Cl)[C@@](Cl)(CBr)CC[C@@H](Br)C(C)(C)Cl the growth was -61.7% (active). For CC[C@H](C)C(=O)O[C@H]1CCC=C2C=C[C@H](C)C(CCC3C[C@@H](O)CC(=O)O3)[C@H]21 (some centres undefined), the growth was 71.6% (inactive). With CC1CN(Cc2ccccc2)C(=O)NC1=O (centres undefined) the growth was 110% (inactive). With Cc1cccc2c(NCCN(C)C)c3cccc(C(=O)NCCN(C)C)c3nc12 the growth was 4.11% (active). In the case of O=C(CCCCCCC(=O)Nc1cccnc1)NO, the growth is reported as 35.6% (inactive). For O=C1OCC2=C1C(c1cccc(Br)c1)c1cc3c(cc1N2CCO)CCC3 (centres undefined), the growth was 17.5% (inactive). O=C(CNC(=O)OCc1ccccc1)NCC(=O)Oc1ccc([N+](=O)[O-])cc1 was tested, and the growth was 95.9% (inactive). In the case of CC(C)C[C@H](NC(=O)[C@H](Cc1cccc2ccccc12)NS(=O)(=O)c1cccc2cccnc12)B(O)O, the growth is reported as -16% (active). With Cc1cc(C)c(NC(=O)c2sc3nc4c(cc3c2N)C(=O)CCC4)c(C)c1 the growth was 15.6% (inactive). For COc1cc(NC(=O)CSc2nc3ccccc3c(=O)n2CCc2ccccc2)cc(OC)c1OC, the growth was 48.6% (inactive). In the case of CCOCCOCCOCCOCCOCCOCCOCCOCCOCCO (tested in a mixture with another compound), the growth is reported as 18.6% (inactive). With COc1cc(OC)cc(-c2cncn2-c2ccc(-c3nc4cc(OC)cc(OC)c4s3)cc2)c1 the growth was 48.2% (inactive). In the case of COc1ccc(OC)c2c1C(=O)CC2C (centres undefined), the growth is reported as 105% (inactive). Nc1ncn(C2OC(CO)C(O)C2O)c(=O)n1 (centres undefined) was tested, and the growth was 29.3% (inactive). For N#Cc1c(C#N)c(SSc2c(C#N)c(C#N)c(N)n2-c2ccccc2)n(-c2ccccc2)c1N, the growth was 98.7% (inactive). With CCCCCCCCCCCCCCCCCCOCC(COCCOCC[N+]1(CCCCCC(=O)[O-])CCCC1)Oc1ncccn1 (centres undefined) the growth was 42.9% (inactive). In the case of O=C1NC(=O)N(Cc2ccccc2)CC1Br (centres undefined), the growth is reported as 51.7% (inactive). For C=C(NC(=O)C(=C)NC(=O)c1csc(C2=NC3c4csc(n4)C4NC(=O)c5csc(n5)C(C(C)(O)C(C)O)NC(=O)C5CSC(=N5)/C(=C/C)NC(=O)C(C(C)O)NC(=O)c5csc(n5)C3(CC2)NC(=O)C(C)NC(=O)C(=C)NC(=O)C(=C)NC(=O)C(C(C)C)NC2C=Cc3c(C(C)O)cc(nc3C2O)C(=O)OC4C)n1)C(N)=O (centres undefined), the growth was -8.45% (active). For O=C1ON=[N+](c2ccc(Cc3ccc([N+]4=NOC(=O)C4CN4CCOCC4)cc3)cc2)C1CN1CCOCC1 (centres undefined), the growth was 67.7% (inactive). In the case of C/C(=N\Nc1nc2ccccc2s1)c1ccncn1, the growth is reported as 31.2% (inactive).
